Laboratory results reported in the supplement of paper PMC13380429.

test system: Vero E6 infected with SARS-CoV-2; assay: inhibition of SARS-CoV-2 cytopathic effect; higher = more antiviral protection, active = above 15; details: 1 nM; 48 h

SMILES | inhibition of SARS-CoV-2 cytopathic effect
O=C1OC(CN2CCOCC2)CN1/N=C/c1ccc([N+](=O)[O-])o1 (stereo not given) [furaltadone] | -10.1% (inactive)
CCN(CC)c1ccc(/C=N/NC(=O)c2ccc(O)cc2)cc1 | -0.79% (inactive)
Oc1cc(O)c2c(c1)O[C@H](c1ccc(O)c(O)c1)[C@@H](O)C2 [cianidanol] | -1.29% (inactive)
NS(=O)(=O)c1ccc2c(c1)C1C=CCC1C(c1ccc(Br)cc1)N2 (stereo not given) | -1.04% (inactive)
c1nc(CC2CCNCC2)c[nH]1 [immepip] | -1.43% (inactive)
CCN(Cc1ccncc1)C(=O)C(CO)c1ccccc1 (stereo not given) [tropicamide] | 2.76% (inactive)
O=C(/C=C\n1cnc(-c2cc(C(F)(F)F)cc(C(F)(F)F)c2)n1)NNc1cnccn1 [selinexor] | -0.07% (inactive)
CON [methoxyamine] | 0.67% (inactive)
CC1C(=O)OC2C(O)C34C5CC(C(C)(C)C)C36C(OC(=O)C6O)OC4(C(=O)O5)C12O (stereo not given) [ginkgolide-B] | 1.36% (inactive)
O=C(Nc1c(-c2cccs2)nc2ccccn12)c1ccc(Cl)cc1 | 1.67% (inactive)
C[C@H](c1ccc(F)cc1CCCC(=O)O)N(c1cc(F)ccc1F)S(=O)(=O)c1ccc(Cl)cc1 | -1.95% (inactive)
C[C@]12CC[C@@H]3c4ccc(O)cc4CC[C@H]3[C@@H]1CC[C@@H]2OC(=O)CCC1CCCC1 [estradiol-cypionate] | -1.71% (inactive)
CCOC(=O)c1c(C)[nH]c2ccc3c(c12)CN1CCc2cc(OC)ccc2C1O3 (stereo not given) | 3.34% (inactive)
CC(C)NCC(O)COc1ccc(COCCOC(C)C)cc1 (stereo not given) [bisoprolol] | -5.27% (inactive)
CNC(=O)c1c(-c2ccc(F)cc2)oc2cc(N(CCO)S(C)(=O)=O)c(C3CC3)cc12 [nesbuvir] | 0.34% (inactive)
COc1ccc(/C=C/C(=O)Nc2ccccc2C(=O)O)cc1OC [tranilast] | -0.23% (inactive)
CC(=O)Oc1cc(C(F)(F)F)ccc1C(=O)O [triflusal] | -0.9% (inactive)
CN(CCOc1ccc(C[C@H](Nc2ccccc2C(=O)c2ccccc2)C(=O)O)cc1)c1ccccn1 | 2.1% (inactive)
CCc1c(C(=O)NCCc2ccc(N3CCCCC3)cc2)[nH]c2ccc(Cl)cc12 | 1.1% (inactive)
Cn1cc(-c2ccc3c(c2)CCN3C(=O)Cc2cccc(C(F)(F)F)c2)c2c(N)ncnc21 | 0.06% (inactive)

SMILES | inhibition of SARS-CoV-2 cytopathic effect
COc1ccc(CN2C(=O)C(=O)c3cc(OC(F)(F)F)ccc32)cc1 | -0.15% (inactive)
N#Cc1cc(F)cc(-c2nc(-c3ccc(F)cn3)no2)c1 | 0.6% (inactive)
O=C1NN(C(=O)Nc2ccc(Br)cc2)[C@@H](c2ccccc2)[C@@H]1c1ccccc1 | 0.57% (inactive)
CN1CCN(C(c2ccccc2)c2ccc(Cl)cc2)CC1 (stereo not given) [chlorcyclizine] | -1.24% (inactive)
COCC(=O)O[C@]1(CCN(C)CCCc2nc3ccccc3[nH]2)CCc2cc(F)ccc2[C@@H]1C(C)C [mibefradil] | -2.83% (inactive)
CNc1ccc([N+](=O)[O-])cc1-n1cnc(-c2ccc(C(F)(F)F)cc2)c1 | 1.34% (inactive)
Cc1oc(=O)oc1CN1CCN(c2cc3c(cc2F)c(=O)c(C(=O)O)c2n3C(C)S2)CC1 (stereo not given) [prulifloxacin] | 0.31% (inactive)
Cc1nc(C)c(C)nc1C [chuanxiongzine] | 2.81% (inactive)
N#Cc1c(N)nc(SCC(N)=O)c(C#N)c1-c1ccc(OCC2CC2)cc1 | 4.36% (inactive)
O=C(O[C@H]1[C@H](OC(=O)c2cccnc2)[C@@H](OC(=O)c2cccnc2)[C@H](OC(=O)c2cccnc2)[C@@H](OC(=O)c2cccnc2)[C@H]1OC(=O)c1cccnc1)c1cccnc1 [inositol-hexanicotinate] | 2.01% (inactive)
CCOC(=O)[C@]12CC1/C(=N\O)c1ccccc1O2 (stereo not given in full) | 1.49% (inactive)
OC[C@H]1O[C@@H](n2cnc3c(NC4CCCC4)ncnc32)[C@H](O)[C@@H]1O [N6-cyclopentyladenosine] | 0.37% (inactive)
CN(C)CC[C@H](CSc1ccccc1)Nc1ccc(S(=O)(=O)NC(=O)c2ccc(N3CCN(Cc4ccccc4-c4ccc(Cl)cc4)CC3)cc2)cc1[N+](=O)[O-] | -0.41% (inactive)
O=C(O)C1=C[C@@H](O)[C@@H](O)[C@H](O)C1 [shikimic-acid] | 2.18% (inactive)
C[C@]12CC[C@@H]3c4ccc(OC(=O)c5ccccc5)cc4CC[C@H]3[C@@H]1CC[C@@H]2O [estradiol-benzoate] | -5.16% (inactive)
CC[C@@]1(O)C(=O)OCc2c1cc1n(c2=O)Cc2c-1nc1cc(F)c(C)c3c1c2[C@@H](N)CC3 [exatecan-mesylate] | -2.4% (inactive)
Cc1cccc(C)c1NC(=O)[C@@H](C)N [tocainide] | 1.21% (inactive)
Nc1ccn([C@@H]2O[C@@](CO)(CCl)[C@@H](O)[C@H]2F)c(=O)n1 | 3.35% (inactive)
CN(C)CCOC(=O)C(c1ccccc1)C1(O)CCCC1 (stereo not given) [cyclopentolate] | -1.73% (inactive)
Cc1ccc(NCCCc2ccccc2)c(N)c1 [NFKB-activation-inhibitor-II] | -0.97% (inactive)
